Measured values reported in PubChem BioAssay (NCI).
About 83,000 compounds went through this panel and 20% of them were active in at least one assay; those are over-represented in the sample as a whole.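 Each cell line was grown in a 96-well plate and treated with one concentration of compound for 48 hours. Values below 10 were considered active.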 Values without a mark were called inactive. The source made the active and inactive calls.

What was measured:
Test in all cases: NCI-60 one-dose screen, 48 h (100 = growth as untreated, 0 = no growth, -100 = all killed)
Settings in all cases: 10 µM unless noted
NCI-H23 lung = tested on: NCI-H23 lung
NCI-H226 lung = tested on: NCI-H226 lung
NCI-H322M lung = tested on: NCI-H322M lung
HOP-62 NSCLC = tested on: HOP-62 NSCLC
NCI-H460 lung = tested on: NCI-H460 lung
NCI-H522 lung = tested on: NCI-H522 lung
A549/ATCC NSCLC = tested on: A549/ATCC NSCLC
786-0 renal = tested on: 786-0 renal
COLO 205 colon = tested on: COLO 205 colon
DU-145 prostate = tested on: DU-145 prostate
K-562 leukemia = tested on: K-562 leukemia
MALME-3M melanoma = tested on: MALME-3M melanoma
MDA-MB-231 breast = tested on: MDA-MB-231 breast
RXF 393 renal = tested on: RXF 393 renal
SF-268 CNS = tested on: SF-268 CNS
SF-295 CNS = tested on: SF-295 CNS
SF-539 CNS = tested on: SF-539 CNS
UACC-257 melanoma = tested on: UACC-257 melanoma
M14 melanoma = tested on: M14 melanoma
HCT-15 colon = tested on: HCT-15 colon

| SMILES | growth (NCI-H23 lung) | growth (NCI-H226 lung) | growth (NCI-H322M lung) | growth (HOP-62 NSCLC) | growth (NCI-H460 lung) | growth (NCI-H522 lung) | growth (A549/ATCC NSCLC) | growth (786-0 renal) | growth (COLO 205 colon) | growth (DU-145 prostate) | growth (K-562 leukemia) | growth (MALME-3M melanoma) | growth (MDA-MB-231 breast) | growth (RXF 393 renal) | growth (SF-268 CNS) | growth (SF-295 CNS) | growth (SF-539 CNS) | growth (UACC-257 melanoma) | growth (M14 melanoma) | growth (HCT-15 colon) |
| --- | --- | --- | --- | --- | --- | --- | --- | --- | --- | --- | --- | --- | --- | --- | --- | --- | --- | --- | --- | --- |
| Cc1ccsc1/C=C/C1=NCCCN1C | 97% | 100% | 102% | 100% | 116% | 91% | 99.7% | 92.5% | 101% | 112% | 101% | 97% | 99.3% | 113% | 111% | 95.6% | 119% | 110% | 100% | 109% |
| CCC1=C(c2ccc(OC)cc2)C(C)(C)Oc2c1ccc(O)c2CN1CCCC1 | 13.1% | 29% | 47.7% | 18.7% | -38.1% (active) | 30.4% | 67.1% | 34.2% | 77.1% | 64.8% | -24.9% (active) | -9.28% (active) | 24.2% | 14.9% | 54.3% | -44% (active) | 69.3% | -16.1% (active) | -75.8% (active) | 8.13% (active) |
| COc1ccc(-c2c(-c3cc(OC)c(OC)c(OC)c3)noc2N)cc1 | 31.1% | 16% | 43.2% | 41.4% | 7.26% (active) | -28.9% (active) | 22.3% | 20% | -72% (active) | -3.15% (active) | 11.8% | 67.5% | 17.1% | 26.5% | 23.8% | 8.4% (active) | 19.3% | 77.5% | 15.2% | 28% |
| CCN1C[C@@H](C)n2c(c(O)c3c(=O)n(Cc4ccc(F)c(Cl)c4)nc(C(=O)NC)c32)C1=O | 11.3% | 26.4% | 18.4% | 26% | 15.2% | 69.3% | 11% | 18.4% | 101% | 22.6% | 42% | 5.1% (active) | 50.7% | 2.79% (active) | 23.2% | 0.0694% (active) | 3.53% (active) | 3.7% (active) | 30.4% | 6.16% (active) |
| c1csc([C@@H]2C[C@@H]3Cc4ccc5ccccc5c4N2O3)c1 | 95.5% | 108% | 91.2% | 112% | 109% | 87% | 90.8% | 98.2% | 120% | 113% | 93.2% | 86.4% | 89.1% | 104% | 108% | 109% | 90.5% | 98.7% | 99.7% | 93.7% |
| N#Cc1c(N)[nH]c(S)c1C#N | 105% | 97.5% | 108% | 100% | 107% | 97.4% | 90.9% | 107% | 120% | 112% | 100% | 107% | 99.3% | 113% | 108% | 87.7% | 97.9% | 99.9% | 100% | 100% |
| c1ccc(-c2nnc(Nc3nnc(-c4ccccc4)s3)s2)cc1 | 109% | 101% | 86.9% | 101% | 101% | 104% | 103% | 106% | 116% | 112% | 111% | 101% | 102% | 105% | 103% | 102% | 101% | 99.1% | 105% | 102% |
| Cc1nc2c(O)cccc2cc1CO | 94.9% | 114% | 165% | 106% | 103% | 107% | 109% | 96.3% | 142% | 113% | 82.8% | 178% | 110% | 136% | 99.8% | 106% | 93.5% | 116% | 110% | 109% |
